# Reference: the supplement of paper PMC10849652
# About 7,900 targets were measured; listed, in parts, are those with a hit and a random draw of the rest. About 0.6% of all pairs of compound and target were hits. Values without a mark were called inactive.
# How the values were obtained:
# Assay in all cases: log2 fold change, soluble protein after heating vs DMSO (PISA); higher = thermal stabilisation; K562 cells, 10 uM, 30 min; active = over 0.2 and 3.5 SD of the protein, either way, in both replicates (recomputed)
# [1] = compound: CC1=C(C=C(C=C1)NC(=O)C2=CC(=CC=C2)C(C)(C)C#N)NC3=CC4=C(C=C3)N=CN(C4=O)C
# Outline: (§1)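 Aliquots of K562 cells (2×10^6 cells/mL) treated with 10 μM compound for 30 min were heated for 3 min over 48°C-58°C. After pooling and extraction in PBS with 0.5% NP-40 at 4°C, soluble protein from a 21,000xg, 90 min spin was quantified by TMTpro 16plex LC-MS/MS with channel sums equalised. Thermal stability is expressed against control samples, from duplicates, as a log2 fold change.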
# [2] = compound: CC1=C(C=C(C=C1)NC(=O)C2=CC(=CC=C2)N(C)C)NC(=O)C3=CC=C(C=C3)O
# Outline: as §1
# [3] = compound: CC1=CC=C(C=C1)SC2=C3C=C(SC3=CN=C2)C(=O)N
# Outline: as §1
# [4] = compound: CC1=NC(=CC=C1)C2=C(N=C(N2)C(C)(C)C)C3=CC4=NC=CN=C4C=C3
# Outline: as §1
# [5] = compound: CCCCN(Cc1ccc(C(=O)NO)cc1)C(=O)Nc1ccccc1 [Nexturastat A]
# Outline: as §1
# [6] = compound: CCCS(=O)(=O)Nc1ccc(F)c(C(=O)c2c[nH]c3ncc(-c4ccc(Cl)cc4)cc23)c1F [vemurafenib]
# Outline: as §1
# [7] = compound: CCCS(=O)(=O)Nc1ccc(F)c(C(=O)c2c[nH]c3ncc(Cl)cc23)c1F
# Outline: as §1
# [8] = compound: CCCc1cc(C)[nH]c(=O)c1CNC(=O)c1cc(-c2ccnc(N3CCN(C)CC3)c2)cc2c1cnn2C(C)C
# Outline: as §1
# [9] = compound: CCN(CC)Cc1ccc2cc(COC(=O)Nc3ccc(C(=O)NO)cc3)ccc2c1 [givinostat]
# Outline: as §1
# [10] = compound: CCN(CCCOc1ccc2c(Nc3cc(CC(=O)Nc4cccc(F)c4)[nH]n3)ncnc2c1)CCOP(=O)(O)O [barasertib]
# Outline: as §1
# [11] = compound: CC[C@@H]1C(=O)N(C)c2cnc(Nc3ccc(C(=O)NC4CCN(C)CC4)cc3OC)nc2N1C1CCCC1
# Outline: as §1
# [12] = compound: CC[C@@H]1C(=O)N(C)c2cnc(Nc3ccc(C(=O)N[C@H]4CC[C@H](N5CCN(CC6CC6)CC5)CC4)cc3OC)nc2N1C(C)C [volasertib]
# Outline: as §1
# [13] = compound: CC[C@H](C)N1C=C(C2=C(C=C(C=C21)C3=CN=C(C=C3)N4CCNCC4)C(=O)NCC5=C(C=C(NC5=O)C)C)C
# Outline: as §1
# [14] = compound: CC[C@H](C)[C@@H](C(=O)N[C@@H]([C@@H](C)O)C(=O)N[C@@H](CC(C)C)C(=O)[C@]1(CO1)C)NC(=O)[C@H]([C@@H](C)CC)N(C)C(=O)C [epoxomicin]
# Outline: as §1
# [15] = compound: CCn1c(C(=O)N(C2CC2)C2CC2)cc2c3c(ncn3C)c(Nc3cc(C)n(C)n3)nc21
# Outline: as §1
# [16] = compound: CCn1cc(-c2ccnc3[nH]c(-c4cccc(CN(C)C)c4)cc23)c(-c2ccc(NC(=O)N(C)C)cc2)n1
# Outline: as §1
# [17] = compound: CN(C)CC(=O)Nc1ccc2[nH]c(=O)c3ccccc3c2c1
# Outline: as §1
# [18] = compound: CN(CCOC1=CC=C(C=C1)C[C@H]2C(=O)NC(=O)S2)C3=CC=CC=N3 (racemic) [rosiglitazone]
# Outline: as §1
# [19] = compound: CN1C2=C(C3=C1C(=O)N(N=C3)CC4=CC(=CC=C4)N)SC(=C2)S(=O)C
# Outline: as §1
# [20] = compound: CN1CCC(CNc2ccc3ncc(-c4cccc(OC(F)(F)F)c4)n3n2)CC1
# Outline: as §1
# UniProt Q9Y5X1, sequence (Q9Y5X1 whole entry, looked up): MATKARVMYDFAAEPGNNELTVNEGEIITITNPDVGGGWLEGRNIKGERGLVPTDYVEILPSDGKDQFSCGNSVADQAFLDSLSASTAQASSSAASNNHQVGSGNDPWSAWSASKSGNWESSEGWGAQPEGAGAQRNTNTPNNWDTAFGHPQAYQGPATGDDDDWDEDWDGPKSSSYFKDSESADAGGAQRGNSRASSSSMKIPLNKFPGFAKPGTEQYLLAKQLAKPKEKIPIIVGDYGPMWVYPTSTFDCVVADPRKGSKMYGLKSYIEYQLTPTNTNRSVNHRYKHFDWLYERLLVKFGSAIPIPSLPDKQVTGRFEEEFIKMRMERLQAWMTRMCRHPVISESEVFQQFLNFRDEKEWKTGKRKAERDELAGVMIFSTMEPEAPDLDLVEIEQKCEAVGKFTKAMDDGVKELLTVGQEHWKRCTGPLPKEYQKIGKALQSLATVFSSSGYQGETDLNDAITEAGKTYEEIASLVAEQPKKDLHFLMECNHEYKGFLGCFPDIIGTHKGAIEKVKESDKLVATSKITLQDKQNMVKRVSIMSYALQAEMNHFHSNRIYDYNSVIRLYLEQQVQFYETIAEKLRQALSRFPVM
# UniProt Q9BVV7, sequence (Q9BVV7 whole entry, looked up): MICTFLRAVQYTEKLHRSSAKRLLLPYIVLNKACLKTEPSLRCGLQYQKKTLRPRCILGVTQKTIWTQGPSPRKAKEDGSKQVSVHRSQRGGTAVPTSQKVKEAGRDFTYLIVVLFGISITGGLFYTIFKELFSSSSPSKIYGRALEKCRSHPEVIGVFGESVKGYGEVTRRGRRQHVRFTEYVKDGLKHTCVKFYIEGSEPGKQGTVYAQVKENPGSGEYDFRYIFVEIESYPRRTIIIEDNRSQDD
# UniProt Q8NBW4, sequence (Q8NBW4 whole entry, looked up): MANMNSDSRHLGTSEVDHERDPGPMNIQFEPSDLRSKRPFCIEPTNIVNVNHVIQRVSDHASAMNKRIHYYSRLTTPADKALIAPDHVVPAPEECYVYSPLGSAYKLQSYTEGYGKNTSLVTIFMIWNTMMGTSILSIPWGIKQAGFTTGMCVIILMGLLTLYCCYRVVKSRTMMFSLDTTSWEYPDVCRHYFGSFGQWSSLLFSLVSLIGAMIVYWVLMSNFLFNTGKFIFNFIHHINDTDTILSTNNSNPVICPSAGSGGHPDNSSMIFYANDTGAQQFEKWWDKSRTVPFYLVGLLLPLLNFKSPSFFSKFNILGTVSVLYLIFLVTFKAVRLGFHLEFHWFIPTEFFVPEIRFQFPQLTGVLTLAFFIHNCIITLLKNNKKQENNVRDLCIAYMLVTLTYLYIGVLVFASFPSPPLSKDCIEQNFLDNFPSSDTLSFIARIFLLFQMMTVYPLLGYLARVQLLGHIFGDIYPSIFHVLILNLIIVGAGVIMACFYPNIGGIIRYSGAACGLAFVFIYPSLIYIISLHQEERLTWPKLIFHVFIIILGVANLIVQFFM
# UniProt Q9BUA3, sequence (Q9BUA3 whole entry, looked up): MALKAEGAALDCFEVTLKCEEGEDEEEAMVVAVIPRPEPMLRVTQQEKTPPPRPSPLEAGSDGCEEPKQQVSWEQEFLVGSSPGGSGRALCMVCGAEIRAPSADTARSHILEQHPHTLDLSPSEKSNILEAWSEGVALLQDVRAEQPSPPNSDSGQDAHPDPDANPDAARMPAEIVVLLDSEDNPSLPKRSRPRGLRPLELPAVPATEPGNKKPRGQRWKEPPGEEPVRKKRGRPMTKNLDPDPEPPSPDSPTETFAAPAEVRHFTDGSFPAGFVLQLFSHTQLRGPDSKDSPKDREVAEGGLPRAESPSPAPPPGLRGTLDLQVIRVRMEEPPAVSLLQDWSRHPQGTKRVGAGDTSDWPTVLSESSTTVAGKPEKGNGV
# UniProt Q86UE8, sequence (Q86UE8 whole entry, looked up): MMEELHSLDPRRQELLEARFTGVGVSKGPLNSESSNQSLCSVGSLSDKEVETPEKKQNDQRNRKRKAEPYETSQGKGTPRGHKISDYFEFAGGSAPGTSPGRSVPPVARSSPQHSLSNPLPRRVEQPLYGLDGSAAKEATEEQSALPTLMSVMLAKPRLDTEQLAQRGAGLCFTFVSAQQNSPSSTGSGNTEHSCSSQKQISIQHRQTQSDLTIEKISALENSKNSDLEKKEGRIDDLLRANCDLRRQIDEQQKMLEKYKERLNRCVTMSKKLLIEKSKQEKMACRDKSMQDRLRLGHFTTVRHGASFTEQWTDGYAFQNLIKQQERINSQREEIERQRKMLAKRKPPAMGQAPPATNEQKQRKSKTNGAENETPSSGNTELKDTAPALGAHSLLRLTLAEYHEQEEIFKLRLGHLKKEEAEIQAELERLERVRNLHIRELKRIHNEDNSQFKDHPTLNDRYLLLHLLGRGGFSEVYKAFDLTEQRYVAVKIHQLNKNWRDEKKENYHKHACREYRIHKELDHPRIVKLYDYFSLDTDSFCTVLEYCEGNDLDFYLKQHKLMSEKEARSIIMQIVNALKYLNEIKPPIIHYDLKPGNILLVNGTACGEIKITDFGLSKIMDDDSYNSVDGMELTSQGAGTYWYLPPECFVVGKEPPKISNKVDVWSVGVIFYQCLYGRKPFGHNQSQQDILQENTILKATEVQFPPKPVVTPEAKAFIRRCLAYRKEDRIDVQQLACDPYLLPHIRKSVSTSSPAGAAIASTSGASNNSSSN
# UniProt P50225, sequence (P50225 whole entry, looked up): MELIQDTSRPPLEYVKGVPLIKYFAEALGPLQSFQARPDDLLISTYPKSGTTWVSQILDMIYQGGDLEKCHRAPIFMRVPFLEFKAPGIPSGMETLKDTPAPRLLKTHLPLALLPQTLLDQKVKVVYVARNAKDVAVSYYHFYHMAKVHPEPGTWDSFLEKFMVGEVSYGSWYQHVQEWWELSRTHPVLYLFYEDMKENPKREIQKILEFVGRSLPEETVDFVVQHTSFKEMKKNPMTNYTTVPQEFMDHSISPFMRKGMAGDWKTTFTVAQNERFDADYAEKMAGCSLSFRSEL
# UniProt Q9NQZ5, sequence (Q9NQZ5 whole entry, looked up): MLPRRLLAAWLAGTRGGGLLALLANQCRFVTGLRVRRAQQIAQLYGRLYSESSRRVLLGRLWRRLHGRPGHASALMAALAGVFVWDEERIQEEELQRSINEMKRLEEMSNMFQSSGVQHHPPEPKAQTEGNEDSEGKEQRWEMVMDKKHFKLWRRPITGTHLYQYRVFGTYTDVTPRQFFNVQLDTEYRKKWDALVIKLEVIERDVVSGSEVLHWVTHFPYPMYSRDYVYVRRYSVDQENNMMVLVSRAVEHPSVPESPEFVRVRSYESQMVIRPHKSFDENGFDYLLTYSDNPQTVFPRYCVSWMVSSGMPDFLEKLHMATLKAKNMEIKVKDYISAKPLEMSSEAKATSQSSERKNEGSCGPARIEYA
# UniProt O60271, sequence (O60271 whole entry, looked up): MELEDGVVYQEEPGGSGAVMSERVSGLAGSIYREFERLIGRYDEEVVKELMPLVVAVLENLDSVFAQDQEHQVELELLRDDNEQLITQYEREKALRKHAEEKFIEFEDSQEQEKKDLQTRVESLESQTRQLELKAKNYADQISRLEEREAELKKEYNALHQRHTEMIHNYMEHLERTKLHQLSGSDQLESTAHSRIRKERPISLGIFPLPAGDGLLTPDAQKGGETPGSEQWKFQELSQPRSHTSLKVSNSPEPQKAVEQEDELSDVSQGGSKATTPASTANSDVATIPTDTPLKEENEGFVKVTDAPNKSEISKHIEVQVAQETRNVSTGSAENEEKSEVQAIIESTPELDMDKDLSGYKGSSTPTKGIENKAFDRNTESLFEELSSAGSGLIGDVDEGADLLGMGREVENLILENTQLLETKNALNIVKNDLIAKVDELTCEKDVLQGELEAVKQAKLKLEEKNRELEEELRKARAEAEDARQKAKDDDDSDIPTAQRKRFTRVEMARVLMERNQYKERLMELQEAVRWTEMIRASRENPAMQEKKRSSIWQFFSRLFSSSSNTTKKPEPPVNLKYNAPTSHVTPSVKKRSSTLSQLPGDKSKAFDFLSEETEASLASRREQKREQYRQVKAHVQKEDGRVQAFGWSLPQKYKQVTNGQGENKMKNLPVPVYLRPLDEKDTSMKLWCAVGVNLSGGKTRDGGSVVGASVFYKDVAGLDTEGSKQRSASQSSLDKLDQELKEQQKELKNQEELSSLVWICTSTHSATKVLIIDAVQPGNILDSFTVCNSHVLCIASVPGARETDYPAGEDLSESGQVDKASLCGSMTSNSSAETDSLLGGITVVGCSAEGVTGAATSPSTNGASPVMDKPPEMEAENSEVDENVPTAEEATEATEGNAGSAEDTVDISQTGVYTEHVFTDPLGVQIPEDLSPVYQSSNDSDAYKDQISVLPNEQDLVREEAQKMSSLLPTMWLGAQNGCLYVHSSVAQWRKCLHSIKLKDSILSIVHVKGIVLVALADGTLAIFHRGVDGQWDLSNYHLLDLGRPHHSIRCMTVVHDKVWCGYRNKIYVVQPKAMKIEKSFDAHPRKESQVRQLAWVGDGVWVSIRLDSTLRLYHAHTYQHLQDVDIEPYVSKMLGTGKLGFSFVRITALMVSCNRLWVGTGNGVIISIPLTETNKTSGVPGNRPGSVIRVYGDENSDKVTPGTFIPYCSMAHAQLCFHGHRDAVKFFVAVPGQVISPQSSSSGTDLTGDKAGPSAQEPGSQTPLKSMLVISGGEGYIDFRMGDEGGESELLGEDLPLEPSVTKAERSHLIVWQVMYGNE
# UniProt Q9Y5L4, sequence (Q9Y5L4 whole entry, looked up): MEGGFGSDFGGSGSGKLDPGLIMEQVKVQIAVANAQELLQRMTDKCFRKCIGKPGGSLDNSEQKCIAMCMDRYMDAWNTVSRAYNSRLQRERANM
# UniProt O60493, sequence (O60493 whole entry, looked up): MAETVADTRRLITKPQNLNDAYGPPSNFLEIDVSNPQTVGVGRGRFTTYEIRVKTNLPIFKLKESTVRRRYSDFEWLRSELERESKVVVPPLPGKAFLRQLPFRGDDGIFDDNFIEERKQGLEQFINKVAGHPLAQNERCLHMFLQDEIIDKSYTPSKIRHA
Target,log2 fold change [1],log2 fold change [2],log2 fold change [3],log2 fold change [4],log2 fold change [5],log2 fold change [6],log2 fold change [7],log2 fold change [8],log2 fold change [9],log2 fold change [10],log2 fold change [11],log2 fold change [12],log2 fold change [13],log2 fold change [14],log2 fold change [15],log2 fold change [16],log2 fold change [17],log2 fold change [18],log2 fold change [19],log2 fold change [20]
TIMM13 (UniProt Q9Y5L4),0.086,-0.048,0.03,0.143,-0.19,0.072,0.015,0.085,0.089,-0.035,0.019,-0.048,0.027,0.213,0.024,0,-0.032,0.029,-0.094,0.237
SPINDOC (UniProt Q9BUA3),0.157,0.037,-0.074,-0.139,-0.014,0.113,0.11,-0.013,-0.127,0.129,-0.131,-0.178,-0.243,0.071,-0.094,0.105,0.074,-0.041,-0.222,-0.02
SNRPB2 (UniProt P08579),-0.016,0.007,-0.026,-0.014,-0.015,-0.036,-0.042,-0.048,-0.051,-0.056,0.176,0.174,-0.069,-0.05,0.025,0.069,-0.063,-0.047,-0.008,0.098
TLK2 isoform 2 (UniProt Q86UE8),-0.003,-0.015,-0.013,0.02,-0.072,-0.029,0.03,-0.036,0.099,-0.006,-0.015,-0.112,0.029,-0.01,0.057,-0.024,-0.012,0.014,-0.039,-0.054
SNX3 (UniProt O60493),-0.013,-0.064,0.073,-0.004,0.037,0.046,0.122,0.02,0.09,0.045,-0.071,-0.147,0.107,-0.033,-0.176,0.057,0.077,0.018,0.116,-0.319
TAOK3 (UniProt Q9H2K8),0.028,-0.031,0.078,0.059,-0.054,0.092,0.115,0,-0.019,0.027,-0.005,-0.083,0.058,0.007,0.007,-0.019,0.059,0.001,-0.067,-0.059
SNX9 (UniProt Q9Y5X1),0.018,-0.031,-0.002,0.03,0.048,0.006,0.041,-0.027,-0.099,0.007,-0.125,-0.309 (active),0.04,-0.02,-0.018,-0.021,-0.006,0.025,0.009,-0.137
STK39 (UniProt Q9UEW8),-0.049,0.006,-0.016,0.033,0.018,0.015,0.032,0.053,0.033,0.033,-0.062,-0.139,0.023,0.054,-0.055,-0.036,-0.011,0.049,0.005,-0.25 (active)
SQSTM1 (UniProt Q13501),0.04,-0.065,-0.054,-0.012,0.102,0.064,0.047,0.103,-0.027,0.032,-0.09,-0.204,0.021,-0.056,0.041,-0.112,0.042,0.012,0.043,-0.022
TIMM21 (UniProt Q9BVV7),0.014,0.008,0.035,0.058,-0.121,0.032,0.067,-0.005,0.005,0.034,-0.133,-0.286 (active),0.034,-0.041,0.029,-0.028,-0.025,0.05,-0.044,-0.227
SPECC1 (UniProt Q5M775),-0.028,-0.015,0.094,-0.063,-0.08,-0.094,-0.06,-0.102,0.035,0.062,0.109,0.052,-0.013,-0.101,0.037,0.004,-0.111,0.023,0.07,-0.012
SULT1A1 (UniProt P50225),0.015,0.162,-0.022,0.025,-0.023,0.135,0.037,0.092,0.044,0.068,-0.159,-0.445 (active),0.091,0.026,-0.056,-0.106,0.105,0.025,0.072,-0.208
STARD7 (UniProt Q9NQZ5),0.061,0.015,0.004,-0.01,-0.053,0,-0.033,0.024,-0.029,-0.008,-0.07,-0.032,0.007,0.024,0.037,-0.123,0.012,0.055,0.012,-0.158
SPAG9 (UniProt O60271),0.023,-0.045,0.002,0.004,0.039,0.028,0.053,0.014,0.06,0.037,-0.039,-0.168,0.046,0.028,-0.014,0.02,0.02,0.043,-0.009,-0.203
SLC38A9 (UniProt Q8NBW4),0.075,0.007,-0.05,0.023,0.088,-0.036,-0.012,-0.105,0.021,-0.006,-0.013,-0.003,-0.022,-0.02,0.007,0.055,-0.039,0.003,0.029,-0.197
SUGP1 (UniProt Q8IWZ8),-0.006,-0.021,0.033,0.065,0.056,0.121,0.096,-0.001,0.095,0.068,-0.155,-0.341 (active),0.056,0.062,-0.102,-0.007,0.021,0.042,-0.028,-0.081
